Where “and” joins values, the source holds several entries; their conditions need not be identical. Equal values may be shown once. Inconclusive results are not listed. Calls of active or inactive are those of the source. Unless noted, calls follow the shape of the dose curve; as a rule, active = well fitted activation curve with a large enough effect; inconclusive = small, poorly fitted or top-dose-only effect; inactive = flat fitted curve, though single readings scatter.
Test system: not listed separately
Assay: qHTS assay for small molecule disruptors of the mitochondrial membrane potential - 1 hr assay (AID 651754; calls by dose curve; also: nearly all actives have a fitted effect of over 35% in size; also: potency is read from the fitted curve at half-maximal effect; as to ratio change, negative = depolarisation: % is scaled to controls: 0 for no effect and ±100 for the full control effect)
Conditions: series mostly up to 92.2 µM; ratio change, negative = depolarisation: at the top concentration
Summary of the method: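 Read-out: dye fluorescence at 490 nm ex/535 nm em (monomers) and 540 nm ex/590 nm em (aggregates) in HepG2 cells. Compound exposure 1 hr at 37C, followed by 30 min dye loading.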
For `COc1ccc(C(c2ccc(OC)cc2)C(Cl)(Cl)Cl)cc1`, the Potency was 23.7 µM (active) and 37.6 µM (active). With `O=[N+]([O-])c1c(Cl)c(Cl)cc(Cl)c1Cl` the “ratio change, negative = depolarisation” value was 2.27% (inactive). For `Nc1ccc(Cl)cc1`, the “ratio change, negative = depolarisation” value was 5.03% (inactive). For `CN(C)NC(=O)CCC(=O)O`, the “ratio change, negative = depolarisation” value was 3.8% (inactive). For `Nc1ccc(Cl)cc1N`, the Potency was 8.41 µM (active). For `Cc1cc(O)ccc1Cl`, the “ratio change, negative = depolarisation” value was -18.2% (inactive). For `COC(C)(C)CCCC(C)C/C=C/C(C)=C/C(=O)OC(C)C` (stereo not drawn), the “ratio change, negative = depolarisation” value was 1.06% (inactive). For `O=[N+]([O-])c1cc([N+](=O)[O-])c2ccccc2c1`, the Potency was 33.5 µM (active). In the case of `O=[N+]([O-])c1c2ccccc2cc2ccccc12`, the Potency is reported as 11.9 µM (active). With `CC(C)(O)C(=O)Nc1ccc([N+](=O)[O-])c(C(F)(F)F)c1` the Potency was 29.8 µM (active). For `CCCCC(CC)COC(=O)c1ccccc1C(=O)OCC(CC)CCCC` (stereo not drawn), the “ratio change, negative = depolarisation” value was 5.09% (inactive).

Test system: not listed separately
Assay: qHTS assay for small molecule disruptors of the mitochondrial membrane potential - 5 hr assay (AID 651755; calls by dose curve; also: nearly all actives have a fitted effect of over 40% in size; also: potency is read from the fitted curve at half-maximal effect; as to ratio change, negative = disruption: % is scaled to controls: 0 for no effect and ±100 for the full control effect)
Conditions: JC-1-type ratio dye; series mostly up to 92.2 µM; ratio change, negative = disruption: at the top concentration
Summary of the method: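 Membrane-potential dye readout: red aggregate (540 ex/590 em) versus green monomer (490 ex/535 em) fluorescence after 30 min dye loading, following 5 hr compound exposure at 37C of overnight-plated HepG2 cells.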
With `COc1ccc(C(c2ccc(OC)cc2)C(Cl)(Cl)Cl)cc1` the Potency was 37.6 µM (active). For `O=[N+]([O-])c1c(Cl)c(Cl)cc(Cl)c1Cl`, the “ratio change, negative = disruption” value was 7.64% (inactive). With `Nc1ccc(Cl)cc1` the “ratio change, negative = disruption” value was 10.5% (inactive). In the case of `CN(C)NC(=O)CCC(=O)O`, the “ratio change, negative = disruption” value is reported as 2.23% (inactive). In the case of `Nc1ccc(Cl)cc1N`, the Potency is reported as 13.3 µM (active). In the case of `Cc1cc(O)ccc1Cl`, the “ratio change, negative = disruption” value is reported as -18% (inactive). With `COC(C)(C)CCCC(C)C/C=C/C(C)=C/C(=O)OC(C)C` (stereo not drawn) the “ratio change, negative = disruption” value was -0.678% (inactive). In the case of `O=[N+]([O-])c1c2ccccc2cc2ccccc12`, the Potency is reported as 29.8 µM (active). For `CC(C)(O)C(=O)Nc1ccc([N+](=O)[O-])c(C(F)(F)F)c1`, the Potency was 26.6 µM (active). With `CCCCC(CC)COC(=O)c1ccccc1C(=O)OCC(CC)CCCC` (stereo not drawn) the “ratio change, negative = disruption” value was 5.88% (inactive). With `CCCCOC(=O)c1ccccc1C(=O)OCc1ccccc1` the “ratio change, negative = disruption” value was -11.9% (inactive).

Target: Tumor necrosis factor (Homo sapiens) (UniProt P01375)
Sequence (P01375 whole entry, looked up): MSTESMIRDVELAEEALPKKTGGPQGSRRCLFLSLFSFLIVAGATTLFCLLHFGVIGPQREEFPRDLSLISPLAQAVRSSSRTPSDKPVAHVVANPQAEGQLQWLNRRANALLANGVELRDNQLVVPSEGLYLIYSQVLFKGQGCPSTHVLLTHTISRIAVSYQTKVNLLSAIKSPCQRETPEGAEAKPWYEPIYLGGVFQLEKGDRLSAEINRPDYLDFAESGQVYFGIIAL
Assay: qHTS assay to identify small molecules that stimulate Tumor Necrosis Factor-alpha (TNF-alpha) secretion (AID 651757; active = well fitted curve in the direction sought with a large enough effect in the signal ratio; the % refers to the signal ratio; also: 0% is about no effect)
Conditions: Human cells, HTRF 665/615 ratio; series mostly up to 92.2 µM; activation (TNF-alpha secretion): at the top concentration
Summary of the method: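 THP-1 cells, 3000/well; compound 17 hrs, 37 C; add cryptate/XL665 anti-TNF-alpha antibody pair; 3 hr RT; TR-FRET (HTRF) read of secreted TNF-alpha. Quantitative HTS format.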
For `COc1ccc(C(c2ccc(OC)cc2)C(Cl)(Cl)Cl)cc1`, the outcome was “inactive”. For `O=C(O)COc1ccccc1`, the “activation (TNF-alpha secretion)” value was -0.0796% (inactive). In the case of `O=[N+]([O-])c1c(Cl)c(Cl)cc(Cl)c1Cl`, the “activation (TNF-alpha secretion)” value is reported as 0.189% (inactive). With `Nc1ccc(Cl)cc1` the “activation (TNF-alpha secretion)” value was 0.965% (inactive). For `O=S(=O)(c1ccc(Cl)cc1)c1ccc(Cl)cc1`, the outcome was “inactive”. With `c1cc2ccc3cccc4ccc(c1)c2c34` the “activation (TNF-alpha secretion)” value was 1.87% (inactive). In the case of `OCCCBr`, the “activation (TNF-alpha secretion)” value is reported as 0.2% (inactive). With `CN(C)NC(=O)CCC(=O)O` the “activation (TNF-alpha secretion)” value was -0.053% (inactive). In the case of `Nc1ccc([N+](=O)[O-])cc1`, the “activation (TNF-alpha secretion)” value is reported as 0.225% (inactive). With `CCOP(=O)(NC(C)C)Oc1ccc(SC)c(C)c1` (stereo not drawn) the “activation (TNF-alpha secretion)” value was -0.0276% (inactive). In the case of `CCCCCCCCc1ccc(O)cc1`, the “activation (TNF-alpha secretion)” value is reported as -0.266% (inactive). With `Cc1cc(O)ccc1Cl` the “activation (TNF-alpha secretion)” value was 0.462% (inactive). For `C1CCC(NC2CCCCC2)CC1`, the outcome was “inactive”. For `C=CC(=O)NCNC(=O)C=C`, the “activation (TNF-alpha secretion)” value was 0.113% (inactive). In the case of `COC(C)(C)CCCC(C)C/C=C/C(C)=C/C(=O)OC(C)C` (stereo not drawn), the “activation (TNF-alpha secretion)” value is reported as 0.946% (inactive). With `O=[N+]([O-])c1cc([N+](=O)[O-])c2ccccc2c1` the “activation (TNF-alpha secretion)” value was 1.05% (inactive). With `O=[N+]([O-])c1c2ccccc2cc2ccccc12` the “activation (TNF-alpha secretion)” value was -0.312% (inactive). In the case of `CCCCC(CC)COC(=O)c1ccccc1C(=O)OCC(CC)CCCC` (stereo not drawn), the “activation (TNF-alpha secretion)” value is reported as -0.0431% (inactive). For `CCCCOC(=O)c1ccccc1C(=O)OCc1ccccc1`, the “activation (TNF-alpha secretion)” value was 0.555% (inactive).

Test system: not listed separately
Assay: qHTS assay to identify small molecules that stimulate interleukin-8 (IL-8) secretion (AID 651758; active = well fitted activation curve with a large enough effect in the signal ratio; the % refers to the signal ratio; also: 0% is about no effect)
Conditions: HTRF ratio (665/615); series mostly up to 92.2 µM; activation: at the top concentration
Summary of the method: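 Secreted IL-8 measured homogeneously by TR-FRET (two labelled anti-IL-8 antibodies, 1-3 h at room temperature) after a 16 h, 37 C compound treatment of THP-1 cells at 2000 cells/well.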
For `COc1ccc(C(c2ccc(OC)cc2)C(Cl)(Cl)Cl)cc1`, the “activation” value was -1.48% (inactive). In the case of `O=C(O)COc1ccccc1`, the “activation” value is reported as -4.82% (inactive). With `O=[N+]([O-])c1c(Cl)c(Cl)cc(Cl)c1Cl` the “activation” value was 17.8% (inactive). For `O=S(=O)(c1ccc(Cl)cc1)c1ccc(Cl)cc1`, the “activation” value was -0.363% (inactive). In the case of `c1cc2ccc3cccc4ccc(c1)c2c34`, the “activation” value is reported as 0.488% (inactive). For `Nc1ccc([N+](=O)[O-])cc1`, the “activation” value was 10.3% (inactive). In the case of `CCOP(=O)(NC(C)C)Oc1ccc(SC)c(C)c1` (stereo not drawn), the “activation” value is reported as -18.7% (inactive). For `C1CCC(NC2CCCCC2)CC1`, the “activation” value was -3.78% (inactive). With `C=CC(=O)NCNC(=O)C=C` the “activation” value was -7.14% (inactive). For `CCCCOC(=O)c1ccccc1C(=O)OCc1ccccc1`, the “activation” value was -19.6% (inactive).

Test system: not listed separately
Assay: qHTS assay for environmental chemicals that activate the Aryl hydrocarbon Receptor (AhR) signaling pathway (AID 651777); also: nearly all actives have a fitted effect of over 15% in size; also: potency is read from the fitted curve at half-maximal effect; as to activation: % of control where 0% means no effect
Conditions: 1A2-DRE human hepatoma cells, luciferase, 24 h; activation: stronger effect = higher value
Summary of the method: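 Human hepatoma 1A2-DRE cells stably carrying a DRE/CYP1A2 promoter–luciferase reporter, 1,200 cells/well, exposed to compound 24 hr at 37 C. Luciferase read by One-Glo luminescence after 30 min at room temperature; increased signal marks AhR activation.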
In the case of `COc1ccc(C(c2ccc(OC)cc2)C(Cl)(Cl)Cl)cc1`, the activation is reported as 1.39% (inactive) and 11.4% (inactive) and 6.25% (inactive). In the case of `O=C(O)COc1nc(Cl)c(Cl)cc1Cl`, the activation is reported as 0.732% (inactive). In the case of `O=C(O)COc1ccccc1`, the activation is reported as 0.99% (inactive). With `O=[N+]([O-])c1c(Cl)c(Cl)cc(Cl)c1Cl` the activation was 4.33% (inactive). With `Nc1ccc(Cl)cc1` the activation was 0.816% (inactive). For `COc1nn(CSP(=S)(OC)OC)c(=O)s1`, the activation was -1.09% (inactive). For `ClC1=C(Cl)[C@]2(Cl)[C@@H]3[C@@H]4C[C@@H]([C@H]5O[C@@H]45)[C@@H]3[C@@]1(Cl)C2(Cl)Cl`, the activation was -1.01% (inactive). With `O=S(=O)(c1ccc(Cl)cc1)c1ccc(Cl)cc1` the activation was -0.947% (inactive) and -1.11% (inactive) and 1.55% (inactive). With `c1cc2ccc3cccc4ccc(c1)c2c34` the activation was -0.0456% (inactive) and 4.28% (inactive). In the case of `OCCCBr`, the activation is reported as 1.3% (inactive). In the case of `O=S(=O)(O)C(F)(F)C(F)(F)C(F)(F)C(F)(F)F`, the activation is reported as 1.87% (inactive) and 3.11% (inactive). In the case of `CN(C)NC(=O)CCC(=O)O`, the activation is reported as 0.139% (inactive) and -1.5% (inactive). With `CCOP(=O)(NC(C)C)Oc1ccc(SC)c(C)c1` (stereo not drawn) the activation was 4% (inactive) and 2.89% (inactive). With `Nc1ccc(Cl)cc1N` the Potency was 50.1 µM (active) and 39.8 µM (active). With `CCCCCCCCc1ccc(O)cc1` the activation was 1.65% (inactive) and 1.55% (inactive). For `O=C(Nc1ccccc1-c1ccc(Cl)cc1)c1cccnc1Cl`, the activation was 0.984% (inactive). For `Cc1cc(O)ccc1Cl`, the activation was -0.735% (inactive). In the case of `C1CCC(NC2CCCCC2)CC1`, the activation is reported as -1.28% (inactive) and -0.443% (inactive) and 0.0289% (inactive). In the case of `CCO/N=C(\CC)C1=C(O)CC(c2c(C)cc(C)cc2C)CC1=O` (stereo not drawn), the activation is reported as -2.09% (inactive). In the case of `C=CC(=O)NCNC(=O)C=C`, the activation is reported as 1.7% (inactive) and 2.02% (inactive). With `CC(C)Oc1cccc(NC(=O)c2ccccc2C(F)(F)F)c1` the activation was 11.8% (inactive). For `Clc1cnc(Oc2ccc(Oc3ncc(Cl)cc3Cl)cc2)c(Cl)c1`, the activation was 0.838% (inactive). For `CCCCCC[C@H]1C(=O)O[C@H](C)[C@H](NC(=O)c2cccc(NC=O)c2O)C(=O)O[C@@H](C)[C@@H]1OC(=O)CC(C)C`, the activation was -1.12% (inactive). With `CC(C)(C)C(O)C(Oc1ccc(Cl)cc1)n1cncn1` (stereo not drawn) the activation was 5.62% (inactive). With `COC(C)(C)CCCC(C)C/C=C/C(C)=C/C(=O)OC(C)C` (stereo not drawn) the activation was 4.38% (inactive) and 10.5% (inactive). In the case of `C=CCC1=C(C)C(OC(=O)C2C(C=C(C)C)C2(C)C)CC1=O` (stereo not drawn), the activation is reported as 0.269% (inactive) and 0.976% (inactive). In the case of `O=[N+]([O-])c1cc([N+](=O)[O-])c2ccccc2c1`, the activation is reported as 11.7% (inactive). With `CS(=O)(=O)c1ccc(C(=O)C2C(=O)CCCC2=O)c([N+](=O)[O-])c1` the activation was 3.32% (inactive). With `O=[N+]([O-])c1c2ccccc2cc2ccccc12` the activation was 10% (inactive). For `CC(C)(O)C(=O)Nc1ccc([N+](=O)[O-])c(C(F)(F)F)c1`, the activation was -1.15% (inactive). With `CCCCC(CC)COC(=O)c1ccccc1C(=O)OCC(CC)CCCC` (stereo not drawn) the activation was -0.0838% (inactive) and 0.859% (inactive). In the case of `CCCCOC(=O)c1ccccc1C(=O)OCc1ccccc1`, the activation is reported as 12.8% (inactive) and 3.39% (inactive).
